Measurements reported in PubChem BioAssay AID624331 (National Center for Advancing Translational Sciences (NCATS), 2012).
Records with an inconclusive call do not appear. Active and inactive are the calls of the source. Calls come from the whole dose curve; as a rule, active = well fitted activation curve with a large enough effect; inconclusive = small, poorly fitted or top-dose-only effect; inactive = no such curve, though single readings can be large or run the other way.

Experiment: qHTS assay for re-activators of p53 using a Luc reporter: Hit Validation with no p53 Expressed; for activity change, positive = activation: 0% is about no effect
Settings: p53-null cells, luciferase reporter counter-screen; series mostly up to 46.1 µM; activity change, positive = activation: at the top concentration
Procedure, shortened: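 Counter-screen of primary hits in a cell line not transfected with p53, in Opti-MEM with 10% FBS; compounds at several concentrations (10 mM stock, 1:5; top 46.1 µM in well), 24 h at 37 deg C, 5% CO2. Luminescence read after 10 min with Amplite reagent.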
Potency is the fitted concentration of half-maximal effect.

Compound	activity change, positive = activation	Potency
NNC(=O)c1cccc(COc2ccc(Br)cc2)c1	13.2% (inactive)	
Oc1[nH]c2ccccc2c1C=Nc1ccc2c(c1)OCCO2	36.1% (inactive)	
CC(=O)Nc1ccc(SCC(=O)c2cc(C)n(-c3ccccc3)c2C)cc1	8.62% (inactive)	
COc1ccc2oc(C(=O)Nc3nc(C)cs3)c(C)c2c1	11.4% (inactive)	
COc1ccccc1C(=O)NC(=S)NNC(=O)c1sc2ccccc2c1Cl	-18.8% (inactive)	
CN=c1scc(-c2cccs2)n1/N=C/c1ccc(O)c(O)c1O	36.5% (inactive)	
CC12CN(C(=O)c3cccc([N+](=O)[O-])c3)C3(C#N)CC1CCC23C (centres undefined)	-10.6% (inactive)	
Cc1cccc(NC(=O)c2cnc3ccccn3c2=O)c1	12.2% (inactive)	
CCOC(=O)N(Cc1ccccc1)C(C(=O)O)C(C(=O)O)N(Cc1ccccc1)C(=O)OCC (centres undefined)	-32.1% (inactive)	
COc1cc(NC(=O)CSCc2ccc(Cl)cc2)c(C(=O)O)cc1OC	-44% (inactive)	
Oc1cccc2c(NC(=S)Nc3ccc(OC(F)F)cc3)cccc12	-10.6% (inactive)	
CCOc1cccc(-c2c(C(=O)N/N=C(\C)c3ccccn3)nnn2-c2nonc2N)c1	-29.5% (inactive)	
Cc1cccc(-n2c(O)c(C=Nc3ccccc3N)c(=O)[nH]c2=O)c1	62.1% (inactive)	
COc1ccc(C(C)(C)C)cc1NC(=O)Nc1ccc2c(c1)OCO2	29.8% (inactive)	
COc1ccc(C(=O)O/N=C(\N)c2ccccc2)c(OC)c1		1.16 µM (active)
Cc1occc1C(=O)NN=C1C2CC3CC(C2)CC1C3	-3.28% (inactive)	
Cc1ccc(NC(=S)NC(=O)C2CCCCC2)c(Br)c1	37.8% (inactive)	
O=C(NNC1=C(C(=O)C(F)(F)F)CCC1)c1cccc(O)c1	-60.1% (inactive)	
O=C(N/N=C\c1cccc(Cl)c1)c1n[nH]c2c1CCCC2	-19.5% (inactive)	
